Assay outcomes from PubChem BioAssay.
KCC2 mod = modulators of human KCC2 chloride dependent transport; KCC2 cells, thallium flux FluoZin-2 fluorescence; B-score of Tl+ flux slope (higher = more flux/activation; lower = inhibition) at 10 µM; 190,000 compounds, 2.2% hits;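 active = thallium flux slope and its plate-corrected score both differing from the plate sample mean at a set confidence after two filtering rounds, in either direction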;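 note: slope of fluorescence scaled to starting intensity during 10 to 20 s after thallium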
Insulin prom up = MIN6 insulin promoter up-regulation; MIN6 insulin promoter-GFP reporter, high-content imaging; active compounds read high; z-score at 5 µM; 190,000 compounds, 0.3% hits;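 active = z-score above 3 at 5 µM with at least 500 cells counted in the well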
WT yeast gro inh = growth inhibition of WT yeast, mitochondrial fusion screen; mitochondrial fusion phenotypic screen, WT strain; AID 1362; inhibition, % at 10 µM; 190,000 compounds, 2.1% hits; in the data active = inhibition above about 58%; tested in S. cerevisiae
L major viab = inhibitors of Leishmania major promastigote growth; Leishmania major promastigotes, resazurin fluorescence viability; 200,000 compounds, 9% hits; inhibition, % at 10 µM; in the data active = inhibition above about 50%;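 note: promastigotes grown with compound for 44 hours at 28 °C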
Insulin prom inh = TRM-6 insulin promoter activity inhibition | TRM-6 cells (human fetal islet line), insulin promoter-eGFP reporter, imaging; reporter expression induced with tamoxifen | inhibition, % at 2 µM | 130,000 compounds, 0.9% hits | AID 1273;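 active = inhibition above the mean plus 3 SD, with well images judged a real hit on visual review, cut at about 60% in these data, passing the limit was not always enough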
ROMK primary = human ROMK K+ channel modulation, primary screen; P48048; Tet-inducible ROMK, thallium flux fluorescence; actives lie on both sides; B-score at 10 µM; 130,000 compounds, 2% hits;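 active = signal ratio slope over the read window, or its plate-corrected B-score, at least 3 SD from the plate mean, either direction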;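 note: B-score of the F/F0 ratio slope over 7 to 12 s after thallium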
Target sequence (P48048 whole entry, looked up): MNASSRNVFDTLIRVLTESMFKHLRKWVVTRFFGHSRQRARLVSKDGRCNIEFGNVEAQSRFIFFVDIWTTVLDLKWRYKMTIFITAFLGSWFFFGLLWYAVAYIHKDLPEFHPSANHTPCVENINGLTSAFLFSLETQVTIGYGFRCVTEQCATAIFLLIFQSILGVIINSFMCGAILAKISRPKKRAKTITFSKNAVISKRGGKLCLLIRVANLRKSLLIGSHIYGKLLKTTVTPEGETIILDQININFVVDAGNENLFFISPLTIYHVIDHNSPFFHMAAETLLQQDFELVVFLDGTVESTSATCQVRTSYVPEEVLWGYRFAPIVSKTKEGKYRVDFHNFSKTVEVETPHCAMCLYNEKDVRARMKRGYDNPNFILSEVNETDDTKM
* marks the source's active call; other numbers are inactive results; ? = inconclusive; . = no result shown. Most compounds without a hit are left out; they make up all but 12% or so of the library.

SMILES	KCC2 mod	Insulin prom up	WT yeast gro inh	L major viab	Insulin prom inh	ROMK primary
COc1ccc(C/C(N)=N/OC(=O)c2cccc([N+](=O)[O-])c2)cc1	0.293	0.96	10.8	62.6*	-7.7	-1.85
CCOC(=O)CSc1nc(-c2ccccc2)nc2ccc(F)cc12	.	2.83	-7.7	2.7	27.3	-0.54
Oc1c(C(c2ccc(Cl)cc2)N2CCCC2)cc(Cl)c2cccnc12 (stereo not given)	2.91	0.49	64.3	96.0*	.	-0.589
CCN(CC)c1ccc(S(=O)(=O)N2CCOCC2)cc1NC(=O)CN1CCN(Cc2ccccc2)CC1	-1.57	-0.52	.	.	.	.
O=C(CC1C(=O)NCCN1Cc1cccc(Oc2ccccc2)c1)NCCc1ccccn1 (stereo not given)	0.0471	1.67	1.1	-2.1	.	-0.224
CCCCn1c(=NC(=O)c2ccc3c(c2)OCO3)c(C#N)cc2c(=O)n3cccc(C)c3nc21	-1.45	.	27.9	86.2*	-28.6	.
O=C(NC1CC2CCCC(C1)N2Cc1ccco1)NC12CC3CC(CC(C3)C1)C2 (stereo not given)	1.07	-0.55	-8.2	89.1*	.	.
Cc1ccccc1S(=O)(=O)c1c(C)cc(C)n(C(C)C)c1=O	0.494	-0.68	11.4	89.5*	-11.6	.
Cc1cn(Cc2ccccc2Cn2cc(C)c(=O)[nH]c2=O)c(=O)[nH]c1=O	0.309	0.44	.	.	.	0.232
CCOC(=O)CNC(=O)Nc1cccc(Cl)c1C	0.4	.	4.4	-8.5	-11.1	.
Cc1ccc(NC(=S)N2CCC(N(C)CC3CCCO3)CC2)c(C)c1 (stereo not given)	.	-0.66	-7.4	90.5*	.	0.498
Clc1ccc(-c2noc(CCCc3ccccc3)n2)cc1	0.72	-0.79	22.9	-6.4	-22.2	-0.174
COc1ccccc1-c1cc(C(=O)N/N=C/c2ccc(C)s2)c2ccccc2n1	-0.524	.	35.8	83.2*	-35.1	-0.811
CCC(C(=O)Nc1ccc(C)cc1)c1ccccc1 (stereo not given)	0.0168	0.12	0.1	-0.4	-45.0	-0.0124
CC1=C(C#N)C(c2cn(-c3ccccc3)nc2-c2cccs2)C(C#N)=C(C)N1	-2.42	0.03	-7.1	66.0*	9.1	.
O=C(Nc1ccc(F)cc1)c1csc(Cc2ccccc2)n1	-1.52	0.14	30.7	-7.7	2.6	-1.35
C=CCNCCCOc1ccc(C(C)(C)c2ccccc2)cc1	-0.22	0.53	50.6	99.7*	20.0	0
Cc1ccc(C)c(-c2cc(C(=O)NN3CCOCC3)c3ccccc3n2)c1	1.53	-0.32	-2.9	2.6	.	-0.711
CCC(=O)Nc1cc(C)c(NC(=O)C23CC4CC(CC(C4)C2)C3)cn1	-1.97	.	-4.0	0.4	75.7*	-0.209
Cc1ccc(NC(=O)CSc2nc(N)c3cc4c(nc3n2)CCCC4)cc1	0.604	-0.47	6.9	93.1*	.	.
CCOC(=O)C1(CCOc2ccccc2)CCN(Cc2cccc(-n3cccn3)c2)CC1	-0.461	.	24.1	93.0*	.	-0.929
Cc1cc(N2CCOCC2)n2ncc(-c3ccc(Cl)cc3)c2n1	-0.00223	-0.27	.	.	.	1.3
Nc1cccc(-c2nc3ccccc3[nH]2)c1	2.56	.	4.0	-0.1	75.0*	0.232
COc1ccc(C(=O)NN(C)c2nc(-c3ccccc3)nnc2C(F)(F)F)cc1	.	0.93	64.1*	-15.0	.	-0.198
CCc1ccc(NC(=O)N(CCN2CCOCC2)Cc2ccc3c(c2)CCCN3CC)cc1	-0.552	.	-23.4	8.5	8.3	-1.57
SMILES	KCC2 mod	Insulin prom up	WT yeast gro inh	L major viab	Insulin prom inh	ROMK primary
CCC(=O)NC(c1ccccc1Cl)c1c(O)ccc2ccccc12 (stereo not given)	-0.506	-0.33	-14.6	22.5	.	.
CCc1c(C)sc2nc(C(C)C)nc(SCC(=O)N3CCc4ccccc4C3)c12	.	?	61.2*	-3.7	29.2	.
CC(C)C(=O)NC(=S)N(Cc1ccccc1)Cc1ccccc1	41.7*	.	32.9	32.6	-32.3	0.173
COc1ccc(C2CC(c3ccccc3Cl)Nc3ncnn32)cc1OC (stereo not given)	0.639	-0.42	-0.8	76.0*	.	.
CCOC(=O)c1sc(NC(=O)/C=C/c2cnn(CC)c2C)c(C(=O)OCC)c1C	-0.29	-2.16	63.2*	2.3	.	0.0497
CCc1nc(N2CCCC2)c(C#N)c2c1CCCC2	0.421	.	17.4	0.6	13.6	.
Cc1ccc(N(CC(=O)NCc2ccc3c(c2)OCO3)S(=O)(=O)c2c(C)noc2C)cc1	-2.17	-0.02	6.7	58.6*	.	.
CCOC(=O)C1C(=O)NC(c2ccccc2)=NC1c1ccccc1 (stereo not given)	1.19	.	28.8	-2.2	0.0	.
